Source: PubChem
Cycloheximide cs – affects cycloheximide protein synthesis inhibition readout, counter-screen; 300,000 tested, 12% active; cell reporter, cycloheximide protein synthesis inhibition counterscreen; max response, %; in the data active = max response mostly above about 13%, no sharp cut-off; inactive = mostly below about 14%; note: read at 38.3 µM for the half of the compounds with a filed dose
Pf growth 96h – P. falciparum growth inhibition at 96 hours | Potency, µM (doses to about 28.7 µM), actives largely listed as inhibitors | 320,000 tested, 6.9% active | P. falciparum luciferase reporter growth, 96 h
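Cell-based qHTS: luciferase-tagged P. falciparum in erythrocytes (2% hematocrit, 0.05% parasitemia final) incubated with compounds for 96 hours, 37 C, 5% CO2; luciferase detection reagent then added and luminescence measured.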
Shiga inhibitor – blocks Shiga toxin action in Vero cells; Vero cells, Shiga toxin protein synthesis inhibition reporter; inhibition, % at 38.7 µM; 290,000 tested, 9.2% active; in the data active = inhibition mostly above about 28%, no sharp cut-off; inactive = mostly below about 43%
SARS PLpro yeast – blocks SARS-CoV papain-like protease in a yeast assay | S. cerevisiae expressing SARS-CoV PLpro, growth rescue | Potency, µM (top dose mostly 32.9 µM), actives largely listed as activators | 330,000 tested, 0.19% active; calls by dose curve; note: nearly all actives have a fitted effect of over 55% in size
Pf growth 48h – inhibits P. falciparum growth in the first generation, 48 h; P. falciparum luciferase growth in erythrocytes, 48 h; AID 504832; Potency, µM (titrated, usually from 28.7 µM), usual class: inhibitors; 310,000 tested, 5.9% active
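A one-generation exposure of luciferase-tagged malaria parasites in RPMI 1640/Albumax erythrocyte culture, 37 C and 5% CO2. Inhibition is inferred from decreased luminescence after adding detection reagent.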
NS1 function inh – influenza NS1 inhibition. Potency, µM (titrated, usually from 46.1 µM). 270,000 tested, 0.4% active; calls by dose curve; note: actives are rising curves; nearly all actives have a fitted effect of over 50% in size
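Recovery from NS1-induced slow growth read by OD600 in budding yeast switched to galactose assay medium (pH 6.0, -URA) at 1:100 dilution. Compound 23 nl per well; the matching strain lacking NS1 serves as control.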
A number is an active result; . = inactive; ? = inconclusive; / = no result given; ! = not confirmed by another sample; [ ] = another dose, or the depositor's remark. A selection: hits, their analogues and other compounds. The true share with any hit is near 21%. Unless noted, calls come from the whole dose curve; as a rule, active = well fitted inhibition curve with a large enough effect; inconclusive = small, poorly fitted or top-dose-only effect, or another doubt; inactive = no such curve, though single readings can be large or run the other way.

SMILES | Cycloheximide cs | Pf growth 96h | Shiga inhibitor | SARS PLpro yeast | Pf growth 48h | NS1 function inh
CCc1ccc(-c2csc(NC(=O)Oc3ccccc3)n2)cc1 | 24.8 | 11.7µM | 192.6 | . | . | .
COc1cccc(NC2=C(C#N)C(=O)NC(c3cccc(OC)c3O)S2)c1 (stereo not drawn) | 19 | ? | . | . | . | .
COC(=O)c1ccc(C(C(=O)NC2CCCCC2)N(Cc2ccc(F)cc2)C(=O)Cc2cccs2)cc1 (stereo not drawn) | . | ? | . | . | 11.7µM | .
COc1ccc(/C=C2\C(=O)NC(=S)N2C(=O)c2ccc(C)cc2)cc1 | 35 | 7.4µM | 59 | . | . | .
CCn1cc(Cl)c(C(=O)NNC(=O)CCn2ccc([N+](=O)[O-])n2)n1 | . | . | . | . | . | .
CCc1ccc2nc(N)sc2c1 | 39 | . | 75 | . | . | .
COc1ccc(CCN(CC(=O)NCc2ccc(F)cc2)C(=O)c2snc(C(N)=O)c2N)cc1OC | . | . | . | . | . | .
Cc1cc(C)nc(-n2nc(C)cc2Nc2ccccc2)n1 | . | / | . | . | 8.3µM | .
COc1ccnc(Oc2ccc(C)cc2C)c1C#N | 18 | . | . | ? | . | .
CNC(=O)CSc1nnc(-c2cccc(S(=O)(=O)N3CCOCC3)c2)n1-c1ccc(F)cc1 | . | . | . | . | . | .
Cc1ccc(O)c(/C=N/NC(=O)C2=NNC(c3ccccc3)(c3ccccc3)C2)c1 | . | ? | . | 6.3µM | 2.9µM | .
Cc1ccc(S(=O)(=O)NCCCN2CCCC2)cc1 | . | . | . | . | . | .
CCOC(=O)C1CCCN(C(=O)CSc2ccc(Br)cc2)C1 (stereo not drawn) | 42 | . | 65 | . | . | .
O=C(NC1CCCCC1)C(c1ccncc1)N(Cc1ccc2c(c1)OCO2)C(=O)C(F)(F)F (stereo not drawn) | . | 2.08µM | . | . | 9.28µM | .
CN1CCC(CNC(=O)Nc2csc3ccccc23)CC1 | . | . | . | . | . | .
Cn1nccc1C(=O)NC1CCCc2c1cnn2-c1cc(F)cc(F)c1 (stereo not drawn) | 31.8 | . | 54.2 | . | ? | .
CCN1C(=O)[C@@H]2[C@H](C1=O)[C@@H]1C[C@H]3C(=O)N(CC)C(=O)[C@H]3[C@@H]3C1=C(C(=O)N1C(=O)OC(=NCC4CC4)[C@]31C)[C@@H]2C | . | . | . | . | . | .
COc1ccc(Cl)cc1NC(=S)NNC(=O)c1cccs1 | 23 | ? | 43 | . | ? | .
COc1ccc(NC(=O)C2CCN(S(C)(=O)=O)CC2)cc1OC | . | . | / | . | . | .
CC(C)OC(=O)C1C(=O)CC(C)(O)C(C(=O)OC(C)C)C1c1cccc(O)c1 (stereo not drawn) | . | 4.1µM | . | . | . | .
Cc1cc(Cl)ccc1OCC(=O)NCCCCc1ccccc1 | . | . | . | . | . | .
O=C(Nc1nncs1)C1CC(=O)N(C2CCCC2)C1 (stereo not drawn) | . | . | . | . | . | .
C[C@H](NS(=O)(=O)c1ccccc1F)C(=O)OCC(=O)Nc1ccc2c(c1)OCCO2 | / | / | / | . | / | /
O=C(Nc1cc(Br)ccc1O)c1cc(-c2ccco2)on1 | . | . | 59 | . | ? | .
O=S(=O)(c1c(F)cccc1F)N1CCN(S(=O)(=O)c2c(F)cccc2F)CC1 | . | / | . | / | / | /
SMILES | Cycloheximide cs | Pf growth 96h | Shiga inhibitor | SARS PLpro yeast | Pf growth 48h | NS1 function inh
O=C(O)Cc1ccc(NC(=O)Nc2cccc(Cl)c2)cc1 | . | . | . | . | . | .
Cc1ccc(S(=O)(=O)N(C)C)cc1NC(=O)c1cncc(Br)c1 | . | 13µM | . | . | 13µM | .
Cc1c(OCC(=O)NCc2cccnc2)ccc2c3c(c(=O)oc12)CCC3 | . | . | . | . | . | .
CCN1CCN(c2ccc(S(=O)(=O)N3CCCCC3)cc2NC(=O)c2ccc([N+](=O)[O-])o2)CC1 | / | 8.3µM | / | . | 13µM | /
CCC1=C(OC(=O)N(CC)CC)N2C(=O)OC(=NCc3ccccc3)[C@]2(C)[C@H]2C1=CC[C@H]1C(=O)N(CC(=O)OC)C(=O)[C@H]12 | . | 9.3µM | . | . | 8.3µM | .
CCOc1ccc(N2C(=O)CC(N3CCN(c4ccc(Cl)cc4)CC3)C2=O)cc1 (stereo not drawn) | . | 3.29µM | . | . | . | .
O=c1[nH]c2ccccc2nc1Cc1ccc(Cl)cc1 | . | . | . | . | . | .
Cc1cc2cc(CNC(=O)Cc3cccs3)ccc2n1C | . | . | . | . | ? | .
Cn1cccc1CNC(=O)Nc1ccc(Cl)cc1 | 49 | . | 59 | . | . | .
CCOC(=O)c1ccc(NC(=O)c2ccccc2C)cc1 | 53 | . | 86 | . | . | .
COc1ccc(/C=N/N2CCN(c3ccccc3OC)CC2)cc1Br | 30 | . | / | . | . | .
COc1cccc(NC(=O)C(=O)NCCC2CCCCN2S(=O)(=O)c2ccccc2)c1 (stereo not drawn) | / | . | / | / | . | /
Cc1ccc(CNC(=O)CCn2cc(-c3ccc(F)cc3)nc2-c2ccncc2)cc1 | / | ? | / | . | 8.3µM | /
Oc1ccc(Nc2nc(-c3ccc(Cl)cc3)nc3ccccc23)cc1 | . | / | . | / | / | /
CCOC(=O)C(NCCc1ccccc1)(NC(=O)CC)C(F)(F)F (stereo not drawn) | . | ? | . | . | . | .
O=C(Nc1ccccc1C(=O)Nc1ccccn1)c1cccc([N+](=O)[O-])c1 | . | . | . | . | . | .
COc1cccc(CN2C(=O)C3CCCN3c3ccc(S(=O)(=O)N4CCOCC4)cc32)c1 (stereo not drawn) | . | 1.2µM | . | . | 1µM | .
COCCCNC(=O)C1CCCN(C(=O)Nc2ccc(OC)cc2)C1 (stereo not drawn) | . | . | . | . | . | .
O=C(CSc1nc2ccccc2[nH]1)Nc1cccc(S(=O)(=O)N2CCOCC2)c1 | . | . | . | . | . | /
CC(=O)Nc1cccc(C(=O)N/N=C/c2cccc(C)n2)c1 | . | . | . | . | . | .
COc1ccc(-c2csc3ncnc(N4CCN(c5ccccc5O)CC4)c23)cc1 | . | . | . | / | . | .
c1ccc(N2CCN(c3nnc(Cc4cccnc4)c4ccccc34)CC2)nc1 | . | . | . | . | 7.4µM | .
Cc1ccc(S(=O)(=O)N2CCN(c3ccc([N+](=O)[O-])cn3)CC2)cc1 | . | . | . | . | . | .
CCN1C(=O)C(CC(=O)Nc2ccc(OC)cc2)N(CCc2ccc(OC)cc2)C1=S (stereo not drawn) | . | . | . | . | ? | /
O=C(CN(c1ccc(Cl)c(C(F)(F)F)c1)S(=O)(=O)c1ccccc1)N/N=C/c1cccc2c1OCCO2 | . | ? | . | . | . | ?
CC(=O)c1cccc(NC(=O)c2onc(C)c2Cl)c1 | 17.4 | ? | . | . | / | .
COc1ccccc1N1CCN(CC(=O)c2c(C)[nH]c3cc(C)ccc23)CC1 | . | . | . | . | 13µM | .
CCCCCCCCCCOC(=O)Cn1c(COc2ccc(OC)cc2)[n+](C)c2ccccc21 | . | 4.7µM! | . | . | 4.1µM | .
Cc1ccc(SCC(=O)N2CCN(c3ccccn3)CC2)cc1 | 18 | . | 52 | . | . | .
COc1ccc(CNC(=O)C(C)N(Cc2ccccc2OC)C(=O)c2snc(C(N)=O)c2N)cc1 (stereo not drawn) | . | . | . | . | ? | .
